Inconclusive results are not listed. Unmarked numbers belong to inactive results. The source made the active and inactive calls. The call rests on the fitted dose curve; tested in HEK293 reporter line.
Experiment: qHTS for Inhibitors of the Functional Ribonucleoprotein Complex (vRNP) of Lassa (LASV) Arenavirus: LASV Primary Screen - GLuc reporter signal (AID 1347082); further: nearly all actives have a fitted effect of over 60% in size
Conditions: LASV minigenome vRNP, Gaussia luciferase reporter; series mostly up to 57.5 µM; activity change, negative = inhibition: at the top concentration
On the % scale 0 is the no-effect control and ±100 the full control effect.

Structure (SMILES) | activity change, negative = inhibition [%] | Potency
CC(=O)N[C@@H](CC(C)C)C(=O)O | 6.44 | 
COc1cc(C)nc(-n2nc(C)cc2OC)n1 | 5.25 | 
COCC(=O)Nc1c(I)c(C(=O)NCC(O)CO)c(I)c(C(=O)N(C)CC(O)CO)c1I (stereo not drawn) | -18.1 | 
C[C@]12C=CC(=O)C=C1CC[C@@H]1[C@@H]2C(=O)C[C@@]2(C)[C@H]1CC[C@]2(O)C(=O)CO |  | inactive
CC(=O)O[C@@H]1CC2C3CCc4cc(OC(=O)c5ccccc5)ccc4C3CCC2(C)[C@H]1OC(C)=O (stereo partly drawn) | -12.2 | 
OC[C@H]1O[C@@H]2O[C@H]3[C@H](O)[C@@H](O)[C@@H](O[C@H]4[C@H](O)[C@@H](O)[C@@H](O[C@H]5[C@H](O)[C@@H](O)[C@@H](O[C@H]6[C@H](O)[C@@H](O)[C@@H](O[C@H]7[C@H](O)[C@@H](O)[C@@H](O[C@H]8[C@H](O)[C@@H](O)[C@@H](O[C@H]1[C@H](O)[C@H]2O)O[C@@H]8CO)O[C@@H]7CO)O[C@@H]6CO)O[C@@H]5CO)O[C@@H]4CO)O[C@@H]3CO | -15.3 | 
CC=CC1=C(C(=O)O)N2C(=O)[C@H](NC(=O)[C@H](N)c3ccc(O)cc3)[C@@H]2SC1 | 2.26 | 
CO[C@]12C[C@@H](COC(=O)c3cncc(Br)c3)CN(C)[C@@H]1Cc1cn(C)c3cccc2c13 | -8.17 | 
O=C(O)c1ccccc1S | -12.1 | 
CCCNC(C)C(=O)Nc1c(C)csc1C(=O)OC (stereo not drawn) | -3.63 | 
N[C@@H](COP(=O)(O)O)C(=O)O |  | inactive
O=c1[nH]c(=O)n([C@H]2C[C@H](O)[C@@H](CO)O2)cc1F | -31.9 | 
CCOc1cc(CC(=O)N[C@@H](CC(C)C)c2ccccc2N2CCCCC2)ccc1C(=O)O | -0.345 | 
Cc1ccc(C(C)C)c(O)c1 |  | inactive
CC(C)=CCC1C(=O)N(c2ccccc2)N(c2ccccc2)C1=O | -21.9 | 
O=C1CN(/N=C/c2ccc([N+](=O)[O-])o2)C(=O)N1 | -18.2 | 
NCc1ccc(S(N)(=O)=O)cc1 | -7.41 | 
Nc1nc2[nH]cc(CCc3ccc(C(=O)N[C@@H](CCC(=O)O)C(=O)O)cc3)c2c(=O)[nH]1 | -1.48 | 
O=C(O)c1ccc[n+]([O-])c1 | -4.81 | 

Structure (SMILES) | activity change, negative = inhibition [%] | Potency
NC(Cc1ccc(Cl)cc1)C(=O)O (stereo not drawn) |  | inactive
CS(=O)(=O)c1ccc([C@@H](O)[C@@H](CF)NC(=O)C(Cl)Cl)cc1 | -5.69 | 
CC(C)COC(=O)c1ccc(N)cc1 | -1.87 | 
O=C(O)CCc1nc2ccccc2[nH]1 | 1.99 | 
COc1ccc(O)cc1 |  | inactive
CC(=O)Nc1ncc([N+](=O)[O-])s1 | 3.05 | 
c1ccc2c(c1)CCCC2C1=NCCN1 (stereo not drawn) |  | inactive
Cc1ccc(-c2ncc(Cl)cc2-c2ccc(S(C)(=O)=O)cc2)cn1 | 6.88 | 
Cc1oc(=O)oc1CN1CCN(c2cc3c(cc2F)c(=O)c(C(=O)O)c2n3C(C)S2)CC1 (stereo not drawn) |  | inactive
CN1[C@@H]2CC(OC(=O)[C@H](CO)c3ccccc3)C[C@H]1[C@@H]1O[C@@H]12 (stereo partly drawn) | 5.51 | 
CC(=O)Nc1ccc(C(=O)O)cc1 |  | inactive
Cc1cccc(C)c1NC(=O)CN(CC(=O)O)CC(=O)O | -5.15 | 
CO[C@@H]1[C@@H](OC(N)=O)[C@@H](O)[C@H](Oc2ccc3c(O)c(NC(=O)c4ccc(O)c(CC=C(C)C)c4)c(=O)oc3c2C)OC1(C)C |  | inactive
CCC[C@@H]1C[C@@H](C(=O)N[C@@H]([C@H]2O[C@H](SC)[C@H](O)[C@@H](O)[C@H]2O)[C@@H](C)O)N(C)C1 |  | inactive
Nc1ccc(S(=O)(=O)c2ccc(N)cc2)cc1 | 7.4 | 
Nc1ncnc2c1ncn2Cc1c(F)cccc1Cl | -3.54 | 
Cc1cnc(NS(=O)(=O)c2ccc(N)cc2)nc1 | -4.77 | 
CCCOc1ccc2c(c1)CC[C@@H]1[C@@H]2CC[C@]2(C)C(OC)CC[C@@H]12 (stereo partly drawn) | -3.13 | 
OC[C@@H](O)[C@@H](O[C@@H]1O[C@H](CO)[C@H](O)[C@H](O)[C@H]1O)[C@H](O)[C@@H](O)CO | 9.21 | 

From PubChem BioAssay (NCATS)
